This is an account of results in PubChem BioAssay (NCI).

About 79,000 compounds went through this panel and 15% of them were active in at least one assay; those are over-represented in the sample as a whole. Values without a mark were called inactive. The source made the active and inactive calls. Cut-off read from the data, not from the text of the source: active = growth inhibition above about 70%; inactive = the rest.

The test in a line: NCI Yeast Anticancer Drug Screen. Data for the wt1 strain (AID 149).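 Note: 0% = growth of vehicle-treated wt1 cultures.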 Particulars: S. cerevisiae wt1 strain (SPY 50644) growth inhibition, active compounds read high. As for the experimental part: Growth inhibition of yeast strains with defined genetic alterations is measured as a screen for potential anti-cancer activity. Selected strains with alterations in DNA damage repair or cell cycle control were exposed to compounds and growth inhibition was measured relative to vehicle treated controls. The strain used in this assay is wt1

Regarding `CN(CCOc1ccc(Cl)cc1)CCOc1ccc(Cl)cc1`, the growth inhibition is, setting by setting: (at 1.2 µM) 7%; (at 3.7 µM) 7%; (at 11.0 µM) 10%; (at 33.0 µM) 39%; (at 100.0 µM) 99% (active).

`CC(=O)/C=C/c1cc([N+](=O)[O-])ccc1O`: the growth inhibition was -12% (at 1.2 µM); -33% (at 3.7 µM); -2% (at 11.0 µM); 66% (at 33.0 µM); 97% (active) (at 100.0 µM).

Take `COc1ccc(-c2cc(-c3cc(C)cc(Cl)c3O)nc3[nH]c(=S)[nH]c(=S)c23)cc1`: the growth inhibition reads like this: (at 1.2 µM) 0%; (at 3.7 µM) -1%; (at 11.0 µM) 0%; (at 33.0 µM) 1%; (at 100.0 µM) 35%.

For `O=C(Nc1ccc(Cl)cc1)c1cc2cc(N=Nc3ccccc3Cl)ccc2oc1=O`, the growth inhibition runs as follows: (at 1.2 µM) 3%; (at 3.7 µM) 8%; (at 11.0 µM) 26%; (at 33.0 µM) 72% (active); (at 100.0 µM) 93% (active).

Consider `O=C(O)CNC(c1ccccc1)(c1ccccc1)c1ccccc1`, for which the growth inhibition by setting is: (at 1.2 µM) -15%; (at 3.7 µM) -9%; (at 11.0 µM) -25%; (at 33.0 µM) 83% (active); (at 100.0 µM) 97% (active).

As for `CCOP(=O)(OCC)/C(C#N)=C/c1ccc(-c2ccc(F)cc2F)o1`, the growth inhibition (at 1.2 µM) is -2%; the growth inhibition (at 3.7 µM) is -2%; the growth inhibition (at 11.0 µM) is -2%; the growth inhibition (at 33.0 µM) was -4%; the growth inhibition (at 100.0 µM) is -1%.

Regarding `COC(=O)/C(C#N)=C\NC(=S)C(N)=S`, the growth inhibition (at 1.2 µM) is 8%; the growth inhibition (at 3.7 µM) was 26%; the growth inhibition (at 11.0 µM) was 54%; the growth inhibition (at 33.0 µM) is 99% (active); the growth inhibition (at 100.0 µM) was 98% (active).

Consider `CCOC(=O)CC1(C)/C(=N\Nc2ccc([N+](=O)[O-])cc2[N+](=O)[O-])CCC2C1CCC1(C)C(C(C)CCCC(C)C)CCC21` (stereo not given), for which the growth inhibition (at 1.2 µM) is 0%; the growth inhibition (at 3.7 µM) is -1%; the growth inhibition (at 11.0 µM) was -1%; the growth inhibition (at 33.0 µM) is -1%; the growth inhibition (at 100.0 µM) is -3%.
